Reference: PubChem BioAssay (NCATS)
Results filed as inconclusive are left out. Values without a mark were called inactive. Calls come from the whole dose curve; as a rule, active = well fitted curve in the direction sought with a large enough effect; inconclusive = small, poorly fitted or top-dose-only effect, or another doubt; inactive = no such curve, though single readings can be large; an effect the other way counts as inactive or inconclusive.

experiment: qHTS for Inhibitors of ATXN expression: Validation of Cytotoxic Assay (AID 588349); conditions: cytotoxicity counter-screen for ATXN expression inhibitors, cell viability; series mostly up to 57.1 µM; activity change, negative = cytotoxicity: at the top concentration
Outline: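 HEK293 cells treated with titrated compound for 72 hr at 37 degrees C; viability read as intracellular ATP by CellTiter Glo luminescence.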
% is set by controls: 0 for no effect and ±100 for the full control effect.

SMILES	activity change, negative = cytotoxicity [%]
O=c1[nH]c2cc(Cl)c(Cl)cc2[nH]c1=O	-8.63
CC(=O)N[C@H](C(=O)O)C(C)(C)SN=O	-8.49
Cc1ccc(C(=O)O[C@H](C(=O)O)[C@@H](OC(=O)c2ccc(C)cc2)C(=O)O)cc1 (tested in a mixture with another compound)	-5.7
CN(C)c1ccc(/C=C2\C(=O)Nc3ccccc32)cc1	-21.3
CCNC(=O)[C@H]1O[C@@H](n2cnc3c(N)nc(NCCc4ccc(CCC(=O)O)cc4)nc32)[C@H](O)[C@@H]1O	1.17
O=C(O)CC[C@@H](C(=O)O)N1C(=O)c2ccccc2C1=O	8.3
CCN1/C(=C/C(C)=O)Sc2ccc(OC)cc21	-11.8
N=c1ccn2c(n1)O[C@H]1[C@H](O)[C@@H](CO)O[C@H]12	-14.9
CNC(=O)[C@H]1O[C@@H](n2cnc3c(NCc4ccc(N)cc4)ncnc32)[C@H](O)[C@@H]1O	-3.95
OC[C@H]1O[C@@H](n2cnc3c(NC4CCCC4)ncnc32)[C@H](O)[C@@H]1O	-5.39
Nc1nc(Cl)nc2c1ncn2[C@@H]1O[C@H](COP(=O)(O)OP(=O)(O)OP(=O)(O)O)[C@@H](O)[C@H]1O	-6.64
C[N+]1(C)C2CC(OC(=O)[C@H](CO)c3ccccc3)CC1C1OC12 (stereo partly drawn)	-1.65
S=C(S)OC1CC2CC1C1CCCC21 (stereo not drawn)	-27.3
Nc1nc(Cl)nc2c1ncn2[C@@H]1O[C@H](CO)[C@@H](O)[C@H]1O	-14.8
CN(C)c1nc(N)c(C(=O)N=C(N)N)nc1Cl	-16.5
c1ccc(-c2ccccn2)nc1	-10.9
CCCCN1CCC(n2c(=O)[nH]c3ccccc32)CC1	-3.89

experiment: qHTS for Inhibitors of ATXN expression: Validation (AID 588378); conditions: cell-based ATXN2 expression reporter assay, luminescence; series mostly up to 57.1 µM; activity change, negative = inhibition: at the top concentration; note: nearly all actives have a fitted effect of over 75% in size
Outline: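 Luminescence from an ATXN2-FFLuc reporter in HEK293 cells served as read-out after 24 h compound treatment at 37 degrees C; CellTiter-Fluor fluorescence was recorded first to assess viability.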

SMILES	activity change, negative = inhibition [%]
O=c1[nH]c2cc(Cl)c(Cl)cc2[nH]c1=O	52.3
CC(=O)N[C@H](C(=O)O)C(C)(C)SN=O	-10.1
Cc1ccc(C(=O)O[C@H](C(=O)O)[C@@H](OC(=O)c2ccc(C)cc2)C(=O)O)cc1 (tested in a mixture with another compound)	0.15
CN(C)c1ccc(/C=C2\C(=O)Nc3ccccc32)cc1	119
CCNC(=O)[C@H]1O[C@@H](n2cnc3c(N)nc(NCCc4ccc(CCC(=O)O)cc4)nc32)[C@H](O)[C@@H]1O	17.6
O=C(O)CC[C@@H](C(=O)O)N1C(=O)c2ccccc2C1=O	5.89
CNC(=O)[C@H]1O[C@@H](n2cnc3c(NCc4ccc(N)cc4)ncnc32)[C@H](O)[C@@H]1O	-13.2
OC[C@H]1O[C@@H](n2cnc3c(NC4CCCC4)ncnc32)[C@H](O)[C@@H]1O	-14.9
Nc1nc(Cl)nc2c1ncn2[C@@H]1O[C@H](COP(=O)(O)OP(=O)(O)OP(=O)(O)O)[C@@H](O)[C@H]1O	19.2
c1ccc(-c2ccccn2)nc1	-10.6
CCCCN1CCC(n2c(=O)[nH]c3ccccc32)CC1	9.22
